This note sets out measurements from PubChem BioAssay (NCI).

Molecules are shown by their SMILES. Compounds without any hit were thinned out: in the full panel of roughly 83,000, 20% have a hit.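 Single-concentration screen, 48 h exposure, 96-well plates. Endpoint: percent growth. Below 10 = active.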 Activity calls are given as the source filed them.

One assay concerns T-47D breast. Briefly: NCI-60 one-dose screen, 48 h (100 = growth as untreated, 0 = no growth, -100 = all killed). The settings on record: 10 µM unless noted.
Take `COc1cc(CN(c2ccc(C)cc2)C2OC(=O)c3ccccc32)cc(OC)c1OC` (stereo not drawn): the growth is 53.8% (inactive).

In the case of `COc1cc2c(c(OC)c1O)C(=O)C(OC)C(c1ccc(O)c(O)c1)O2` (stereo not drawn), the growth was 50.3% (inactive).

As for `ClCc1c(Cl)c(Cl)c(Cl)c(CCl)c1Cl`, the growth is -71.5% (active).

For the molecule `Brc1ccsc1Br`, the growth is 95.4% (inactive).

For the molecule `CCCCSc1ncnc2c1ncn2C1CCCCO1` (stereo not drawn), the growth is 104% (inactive).

Take `Clc1ccc(-c2cnc3c(-c4ccnc(N5CCNCC5)c4)cnn3c2)cc1`: the growth is -55.6% (active).

With `O=C1Nc2ccccc2/C1=C\c1nc(C2CCN(S(=O)(=O)c3ccc(F)cc3)CC2)n2ccccc12`, the growth was 48.1% (inactive).

For `COc1cc(/C=C/c2cc(/C=C/c3ccc(O)c(OC)c3)n(C(=O)Nc3ccc(F)c(Cl)c3)n2)ccc1O`, the growth is 2.29% (active).

Turning to `O=C(Nc1cccc(-n2ccc3c(NC(=O)c4ccccc4)nccc32)c1)c1ccc(N2CCOCC2)c(C(F)(F)F)c1`, the growth was 7.57% (active).

As for `CCOC(=O)c1cc(N)nc2ccccc12`, the growth is 93.7% (inactive).

With `CCOC(=O)Cc1cc(Br)c(OCc2ccccc2)c(Br)c1`, the growth was 85.6% (inactive).

Turning to `CCOC(=O)C1C(=O)C=C(c2ccccc2)CC1c1sc(N(C)Cc2ccccc2)nc1Cl` (stereo not drawn), the growth is 60.4% (inactive).

`O=c1c2cc(Br)cc(Br)c2nc(-c2ccc(Cl)cc2)n1/N=C\c1ccccc1F`: the growth is 69.7% (inactive).

For the molecule `CCN(CC)c1cc(C)c(Cc2c(OC)ccc3ccccc23)cc1C`, the growth is 82.3% (inactive).

In the case of `CCN(C(=O)CCl)C(C)(C)C(SSSC(c1ccc(Cl)cc1)C(C)(C)N(CC)C(=O)CCl)c1ccc(Cl)cc1` (stereo not drawn), the growth was 87.1% (inactive).

Regarding `O=C(Nc1ccc(Br)cc1)c1ccc(Cl)c(Cl)c1`, the growth was 5.65% (active).

With `COc1ccc2nc(C)cc(Sc3nc4ccccc4s3)c2c1`, the growth is 32.5% (inactive).

With `C[C@@H]1N=C(c2ccc3ccccc3c2)Nc2nc3ccccn3c2C1=O`, the growth is 41.7% (inactive).

In the case of `CC(C)[C@@H]1C=C2CC[C@H]3[C@](C)(CN)CCC[C@]3(C)[C@H]2CC1`, the growth is 53.8% (inactive).

In the case of `O=C(Nc1ccc(-n2ccc3c(NC(=O)c4ccccc4)nccc32)cc1)c1ccc(N2CCOCC2)c(C(F)(F)F)c1`, the growth was 28.2% (inactive).

`COc1ccc(CNc2c3ccccc3nc3ccccc23)cc1F`: the growth is 35% (inactive).

On to `Cc1cc(O)ccc1Sc1ccccc1[N+](=O)[O-]`, for which the growth was 98.7% (inactive).

`O=C(C(=O)N1CCCC1)c1cn(CCCn2cc(C(=O)C(=O)N3CCCC3)c3cc(Br)ccc32)c2ccc(Br)cc12`: the growth was 70.8% (inactive).

Turning to `COc1cc(/C=N/NC(=O)Cn2c(-c3ccc(C)o3)nc3ccccc32)ccc1OCc1ccccc1`, the growth was 69.2% (inactive).

Consider `CCOCCNc1ccc(S(=O)(=O)c2ccc(N)cc2)cc1N`, for which the growth is 99.8% (inactive).

For `CC(C)(C)c1ccc(OC(=O)Nc2ccccc2)cc1`, the growth was 99.7% (inactive).

In the case of `CCOC(=O)c1cc(C(=O)OCC)c(C)nc1C`, the growth was 102% (inactive).

For `Cc1ccc(OC2=C(C#N)C(=N)N3C(=NN2)Sc2c(C)ccc(C)c23)cc1`, the growth was 84.8% (inactive).

`COc1cccc(NC(=O)OC(C)C)c1`: the growth is 93.8% (inactive).

In the case of `CCCCCCCCCCCC1=NC(C)(C)CN1C(C)C`, the growth is 36.3% (inactive).

For the molecule `O=C(Nc1ccccc1)c1cc2ccccc2s1`, the growth is 38.1% (inactive).

As for `CC(C)(C)[Si](C)(C)OC1[C@@H](CNC(N)=O)O[C@@H](n2cnc3c(NC(=O)Nc4ccccc4)ncnc32)[C@H]1O[Si](C)(C)C(C)(C)C` (stereo partly drawn), the growth was 64.6% (inactive).

Take `O/N=C/c1ccncc1`: the growth is 97.3% (inactive).

As for `COc1ccc2nc3ccccc3c(NCc3ccc(C)cc3)c2c1`, the growth is 30.6% (inactive).

Turning to `C=C(C)[C@@H]1CC[C@]2(C(=O)NC(COC(=O)C(Cl)Cl)(COC(=O)C(Cl)Cl)COC(=O)C(Cl)Cl)CC[C@]3(C)[C@H](CC[C@@H]4[C@@]5(C)CC[C@H](OC(C)=O)C(C)(C)[C@@H]5CC[C@]43C)[C@@H]12`, the growth is 31.9% (inactive).

Turning to `C#Cc1cccc(Nc2nc3cc([N+](=O)[O-])ccc3nc2Nc2ccc(O)cc2)c1`, the growth is -0.313% (active).

On to `N#CCCn1cnc2c(N)ncnc21`, for which the growth is 95.4% (inactive).

As to `O=C(CCl)N1c2ccccc2Oc2ccc3ccccc3c21`, the growth is -62.5% (active).

For `CC(C)c1ccc(-c2cnc3nonc3n2)cc1`, the growth is 42.5% (inactive).

In a further assay the test system is BT-549 breast. Described as above. The following applies: 10 µM unless noted.
Take `COc1cc(CN(c2ccc(C)cc2)C2OC(=O)c3ccccc32)cc(OC)c1OC` (stereo not drawn): the growth was 20.8% (inactive).

Consider `COc1cc2c(c(OC)c1O)C(=O)C(OC)C(c1ccc(O)c(O)c1)O2` (stereo not drawn), for which the growth was -14.6% (active).

`ClCc1c(Cl)c(Cl)c(Cl)c(CCl)c1Cl`: the growth is 87.5% (inactive).

With `Brc1ccsc1Br`, the growth is 102% (inactive).

As to `CCCCSc1ncnc2c1ncn2C1CCCCO1` (stereo not drawn), the growth is 107% (inactive).

For the molecule `Clc1ccc(-c2cnc3c(-c4ccnc(N5CCNCC5)c4)cnn3c2)cc1`, the growth was 78.1% (inactive).

In the case of `O=C1Nc2ccccc2/C1=C\c1nc(C2CCN(S(=O)(=O)c3ccc(F)cc3)CC2)n2ccccc12`, the growth was 2.09% (active).

`COc1cc(/C=C/c2cc(/C=C/c3ccc(O)c(OC)c3)n(C(=O)Nc3ccc(F)c(Cl)c3)n2)ccc1O`: the growth is -24.2% (active).

In the case of `O=C(Nc1cccc(-n2ccc3c(NC(=O)c4ccccc4)nccc32)c1)c1ccc(N2CCOCC2)c(C(F)(F)F)c1`, the growth is 25.2% (inactive).

Consider `CCOC(=O)c1cc(N)nc2ccccc12`, for which the growth is 105% (inactive).

In the case of `CCOC(=O)Cc1cc(Br)c(OCc2ccccc2)c(Br)c1`, the growth was 98.3% (inactive).

`CCOC(=O)C1C(=O)C=C(c2ccccc2)CC1c1sc(N(C)Cc2ccccc2)nc1Cl` (stereo not drawn): the growth was 96.1% (inactive).

In the case of `O=c1c2cc(Br)cc(Br)c2nc(-c2ccc(Cl)cc2)n1/N=C\c1ccccc1F`, the growth was 88.3% (inactive).

`CCN(CC)c1cc(C)c(Cc2c(OC)ccc3ccccc23)cc1C`: the growth was 105% (inactive).

As for `CCN(C(=O)CCl)C(C)(C)C(SSSC(c1ccc(Cl)cc1)C(C)(C)N(CC)C(=O)CCl)c1ccc(Cl)cc1` (stereo not drawn), the growth was 85.8% (inactive).

`O=C(Nc1ccc(Br)cc1)c1ccc(Cl)c(Cl)c1`: the growth is 60.6% (inactive).

As to `COc1ccc2nc(C)cc(Sc3nc4ccccc4s3)c2c1`, the growth was -11.8% (active).

For the molecule `C[C@@H]1N=C(c2ccc3ccccc3c2)Nc2nc3ccccn3c2C1=O`, the growth was 35.1% (inactive).

On to `CC(C)[C@@H]1C=C2CC[C@H]3[C@](C)(CN)CCC[C@]3(C)[C@H]2CC1`, for which the growth was 90.7% (inactive).

Turning to `O=C(Nc1ccc(-n2ccc3c(NC(=O)c4ccccc4)nccc32)cc1)c1ccc(N2CCOCC2)c(C(F)(F)F)c1`, the growth is 28.5% (inactive).

Take `COc1ccc(CNc2c3ccccc3nc3ccccc23)cc1F`: the growth was 49.5% (inactive).

In the case of `Cc1cc(O)ccc1Sc1ccccc1[N+](=O)[O-]`, the growth is 93.2% (inactive).

On to `O=C(C(=O)N1CCCC1)c1cn(CCCn2cc(C(=O)C(=O)N3CCCC3)c3cc(Br)ccc32)c2ccc(Br)cc12`, for which the growth is 84.7% (inactive).

In the case of `COc1cc(/C=N/NC(=O)Cn2c(-c3ccc(C)o3)nc3ccccc32)ccc1OCc1ccccc1`, the growth is 92% (inactive).

Turning to `CCOCCNc1ccc(S(=O)(=O)c2ccc(N)cc2)cc1N`, the growth is 107% (inactive).

For the molecule `CC(C)(C)c1ccc(OC(=O)Nc2ccccc2)cc1`, the growth is 87.5% (inactive).

Take `CCOC(=O)c1cc(C(=O)OCC)c(C)nc1C`: the growth is 115% (inactive).

Regarding `Cc1ccc(OC2=C(C#N)C(=N)N3C(=NN2)Sc2c(C)ccc(C)c23)cc1`, the growth is 105% (inactive).

Turning to `COc1cccc(NC(=O)OC(C)C)c1`, the growth is 103% (inactive).

On to `CCCCCCCCCCCC1=NC(C)(C)CN1C(C)C`, for which the growth was 77.9% (inactive).

Take `O=C(Nc1ccccc1)c1cc2ccccc2s1`: the growth was 95.9% (inactive).

Regarding `CC(C)(C)[Si](C)(C)OC1[C@@H](CNC(N)=O)O[C@@H](n2cnc3c(NC(=O)Nc4ccccc4)ncnc32)[C@H]1O[Si](C)(C)C(C)(C)C` (stereo partly drawn), the growth is 80.1% (inactive).

As to `O/N=C/c1ccncc1`, the growth was 117% (inactive).

Turning to `COc1ccc2nc3ccccc3c(NCc3ccc(C)cc3)c2c1`, the growth was 51.6% (inactive).

As for `C=C(C)[C@@H]1CC[C@]2(C(=O)NC(COC(=O)C(Cl)Cl)(COC(=O)C(Cl)Cl)COC(=O)C(Cl)Cl)CC[C@]3(C)[C@H](CC[C@@H]4[C@@]5(C)CC[C@H](OC(C)=O)C(C)(C)[C@@H]5CC[C@]43C)[C@@H]12`, the growth was 80.4% (inactive).

For `C#Cc1cccc(Nc2nc3cc([N+](=O)[O-])ccc3nc2Nc2ccc(O)cc2)c1`, the growth is 27.7% (inactive).

For `N#CCCn1cnc2c(N)ncnc21`, the growth is 103% (inactive).

For `O=C(CCl)N1c2ccccc2Oc2ccc3ccccc3c21`, the growth was -67.3% (active).

As to `CC(C)c1ccc(-c2cnc3nonc3n2)cc1`, the growth was 7.62% (active).
